# Screening results deposited in PubChem by National Center for Advancing Translational Sciences (NCATS).
# FLuc counter = firefly luciferase modulation, counter-screen for miR-21 project; P08659; purified FLuc, Km substrates, luminescence inhibition; Potency, µM (series often up to 57.5 µM), for the others: at the highest dose activity change, negative = inhibition, hits mostly inhibitors; actives 6.9% (n = 360,000); AID 588342;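 note: plate controls were vehicle for no effect and reference inhibitor for full effect; nearly all actives have a fitted effect of over 55% in size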
# Target sequence (P08659 whole entry, looked up): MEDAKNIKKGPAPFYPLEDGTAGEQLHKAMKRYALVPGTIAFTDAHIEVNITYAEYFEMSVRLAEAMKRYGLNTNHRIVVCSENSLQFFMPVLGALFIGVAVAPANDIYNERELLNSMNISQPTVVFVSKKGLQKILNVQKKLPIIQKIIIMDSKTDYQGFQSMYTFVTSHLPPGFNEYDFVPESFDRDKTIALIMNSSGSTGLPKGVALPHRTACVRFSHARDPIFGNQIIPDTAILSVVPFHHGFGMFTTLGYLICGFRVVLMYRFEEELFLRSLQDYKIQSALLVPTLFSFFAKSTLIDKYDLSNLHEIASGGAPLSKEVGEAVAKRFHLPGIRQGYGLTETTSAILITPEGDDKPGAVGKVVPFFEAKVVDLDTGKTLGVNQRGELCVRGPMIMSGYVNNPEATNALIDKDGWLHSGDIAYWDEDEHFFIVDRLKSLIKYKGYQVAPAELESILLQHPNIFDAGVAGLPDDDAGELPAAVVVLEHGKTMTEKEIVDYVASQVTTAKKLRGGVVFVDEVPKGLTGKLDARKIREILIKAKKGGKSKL
#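 Purified P. pyralis luciferase, 10 nM final, with Km-level 10 uM D-luciferin and 10 uM ATP in 50 mM Tris acetate pH 7.5, 10 mM Mg acetate, 0.01% Tween-20, 0.05% BSA; 6-point qHTS titration about 60 µM downward; luminescence read.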
# Rab9 prom act = activates the Rab9 promoter. Potency, µM (series often up to 9.22 µM), for inactives: top-dose activation, negative = inhibition, most hits filed as activators. AID 485297. actives 2.8% (n = 320,000). Huh7 Rab9 promoter-luciferase reporter, luminescence, 24 h; note: % of control where 0% means no effect; nearly all actives have a fitted effect of over 60% in size
#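 Huh7 cells stably carrying a Rab9 promoter-luciferase reporter, 1500 cells per well in OP-MEM I with 10% FBS, treated with compound 24 hours at 37C. Luciferase activity read by luminescence after 10 minutes with Amplite reagent.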
# SMN2 splice enh = SMN2 splice variant enhancement; actives 2.8% (n = 210,000); HEK293 SMN2-luciferase splicing reporter, luminescence, 30-36 h; Potency, µM (titrated, usually from 46.1 µM), for the others: at the top dose activity change, positive = activation, hits mostly activators; AID 1458; note: % of control where 0% means no effect; nearly all actives have a fitted effect of over 55% in size
#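 HEK293 cells carry an SMN2 minigene-luciferase reporter in which exon 7 inclusion puts luciferase in frame. Cells were seeded at 2000 cells/well, attached for 10-12 hours, then exposed to compounds for 30-36 hours at 37C before ONE-Glo luminescence.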
# uPA surface inh = cell surface uPA generation inhibition | cell surface uPA generation assay, qHTS | Potency, µM (doses to about 38.3 µM), for inactives: at the top dose activity change, negative = inhibition, usual class: inhibitors | AID 540303 | actives 0.31% (n = 330,000); active = well fitted inhibition curve with a large enough effect; inconclusive = small, poorly fitted or top-dose-only effect; inactive = no such curve, though single readings can be large or run the other way; tested in mouse RAW 264.7 cells; note: % is set by controls: 0 for no effect and ±100 for the full control effect; nearly all actives have a fitted effect of over 55% in size
# ELG1 genotoxic = genotoxicity induction in ELG1-luciferase HEK293T cells. HEK293T ELG1-luciferase reporter, luminescence, 16 h. Potency, µM (series often up to 46 µM), without a hit: at the top dose activity change, positive = activation, actives largely listed as activators. actives 1.3% (n = 330,000). AID 504466; note: % of control where 0% means no effect; nearly all actives have a fitted effect of over 60% in size
#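 Reporter readout depends on ELG1 protein level, which increases with genetic stress. After 16 hr compound exposure at 37 °C, luciferase activity was quantified using ONE-Glo.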
# NPC1 prom act = activators of NPC1 promoter; Potency, µM (top dose mostly 9.22 µM), for the others: top-dose activation, actives largely listed as activators; actives 2.4% (n = 320,000); AID 485313; Huh7 NPC1 promoter luciferase reporter, 24 h; note: % of control where 0% means no effect; nearly all actives have a fitted effect of over 60% in size
#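 Huh7 cells stably carrying NPC1 promoter–luciferase, plated in Opti-MEM with 10% FBS for 2 h, were exposed to compound in DMSO for 24 h at 37 °C; luciferase reagent was added for 10 min and luminescence read.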
# The depositor's hits bear a star; ? = inconclusive; . = no result shown. Rows were chosen to be rich in hits. Some 7.3% of all compounds tested hit in one or more screens of this group. Unless noted, calls come from the whole dose curve; as a rule, active = well fitted curve in the direction sought with a large enough effect; inconclusive = small, poorly fitted or top-dose-only effect, or another doubt; inactive = no such curve, though single readings can be large; an effect the other way counts as inactive or inconclusive. Potency is the fitted concentration of half-maximal effect.
SMILES,FLuc counter,Rab9 prom act,SMN2 splice enh,uPA surface inh,ELG1 genotoxic,NPC1 prom act
C(=C\c1nc(-c2ccccc2)no1)/c1ccccc1,1.35µM*,0.562µM*,10µM*,-0.1%,?,1.58µM*
CC(=O)c1ccc(NC(=O)CN2C(=O)/C(=C/C=C/c3ccccc3)SC2=S)cc1,?,3.3%,22.4%,-2.4%,4.4%,-0.6%
CCOc1ccc(C(=O)Nc2cc(-c3nc4ccccc4[nH]3)ccc2C)cc1[N+](=O)[O-],8.49µM*,-2.5%,-20.2%,-14.4%,-7.4%,-0.8%
Cc1ccc(-n2c(=O)c3c(cnn3C)n(CC(=O)Nc3ccc(C)cc3C)c2=O)cc1,-0.6%,.,2.2%,.,.,.
CCOC(=O)c1c(C)n(S(=O)(=O)c2ccc(C)cc2)c2ccc(NS(=O)(=O)c3ccc(C)cc3)cc12,0.0%,.,2.5%,.,.,.
CCC(C)c1ccc(NC(=O)C2CCCN(c3ncccn3)C2)cc1 (stereo not drawn),15.1µM*,0.8%,7.9%,-15.6%,-1.2%,3.7%
CCN(C(=O)Nc1cn(CC(C)C)c(=O)c2ccccc12)c1cc(C)ccc1C,2.1%,.,.,.,.,.
O=C1CCCN1CCCNc1ncnc2c1cnn2-c1ccc(Cl)cc1,16.9µM*,?,-35.2%,2.7%,18.4µM*,?
Cc1ccc(NC(=O)CSc2nc(=O)n(Cc3ccco3)c3c2CCC3)cc1F,-13.8%,.,.,.,.,.
CN(C)c1ccc(N=NS(=O)(=O)O)cc1,.,.,19.0%,.,.,.
O=C(Nc1cccc(C(F)(F)F)c1)c1cc(-c2ccc3c(c2)OCCO3)on1,1.51µM*,.,.,.,.,.
CCOc1ccc2nc(N3C(=O)/C(=C/c4ccccc4)NC3=S)sc2c1,6.01µM*,?,.,-4.8%,?,?
CC1CCC(NC(=O)CN2C(=O)c3cccnc3Oc3ccc(Cl)cc32)CC1 (stereo not drawn),-1.3%,5.9%,.,12.1%,9.8%,16.8%
COc1ccc(-c2csc(-c3cccnc3)n2)cc1C,7.57µM*,2.82µM*,.,-27.6%,?,?
COc1ccccc1OCC(=O)NCCC1=CCCCC1,2.1%,-5.1%,11.6%,-0.6%,-0.3%,-2.0%
COc1ccc(C2=NNC(c3cccs3)=Nc3ccc(OC)cc32)cc1,15.1µM*,10.3%,15.5%,10.1%,-4.2%,-0.1%
Cn1c(-c2ccc(F)cc2)cnc1SCC(=O)N1CCCCC1,2.69µM*,0.501µM*,8.91µM*,-5.0%,2.59µM*,0.562µM*
Cc1cc(N2CCC(C(=O)Nc3ccc(Cl)cc3)CC2)n2nc(C)c(-c3ccc(Cl)cc3)c2n1,2.4%,.,2.0%,.,.,.
CNCc1ccccc1Sc1cccc(O)c1,-2.1%,-4.7%,?,-1.8%,-4.3%,-2.3%
O=C(c1cnn(-c2nc3ccccc3s2)c1)c1ccccc1O,3.01µM*,?,51.2%,-2.0%,?,3.55µM*
CC1CN(C(=O)c2cccc(COc3ccc(Br)cc3)c2)CC(C)O1 (stereo not drawn),4.78µM*,3.55µM*,3.98µM*,-4.1%,?,1.58µM*
Cc1cc(/C(N)=N/OC(=O)Nc2ccc(Cl)cc2)no1,19µM*,?,.,2.7%,?,10.1%
CCOc1ccc(C(=O)Nc2cc(-c3nc4ccccc4[nH]3)ccc2Cl)cc1[N+](=O)[O-],?,-6.5%,-32.0%,-10.0%,8.2%,-0.8%
Cc1ccc2nc(-c3ccc(Cl)c(NC(=O)COc4cccc(C)c4C)c3)oc2c1,4.78µM*,.,?,.,.,.
CC(=O)N1N=C(c2cccs2)CC1c1cc2cc(C)ccc2nc1Cl (stereo not drawn),-2.0%,-3.0%,.,-7.2%,0.6%,0.2%
Cc1c(Cl)cccc1Nc1ccccc1C(=O)O,16.9µM*,-1.5%,-2.4%,14.4%,-2.2%,-4.6%
CCC1CCCCN1CCCNC(=O)c1ccc2c(c1)N(Cc1cccc(Cl)c1)C(=O)c1ccccc1S2(=O)=O (stereo not drawn),0.6%,.,.,.,.,.
CCc1nc(N2CCN(S(C)(=O)=O)CC2)c2c3c(sc2n1)CCCC3,-2.0%,-3.6%,.,-6.5%,-4.4%,-1.3%
CCN(CC)C(=O)C1CCN(Cc2ccc(OCc3ccccc3)cc2)CC1,2.7%,0.2%,.,-0.6%,-5.1%,8.3%
